Whole data set: some 33,000 sequences, median “E-score (-0.5 to 0.5)” near -0.015, cut for the highest 2% near 0.3. The list comes from a sample in which the highest values are over-represented; it also holds similar and randomly drawn sequences.
Target: T1, Abf1 (UniProt P14164)
T1 sequence: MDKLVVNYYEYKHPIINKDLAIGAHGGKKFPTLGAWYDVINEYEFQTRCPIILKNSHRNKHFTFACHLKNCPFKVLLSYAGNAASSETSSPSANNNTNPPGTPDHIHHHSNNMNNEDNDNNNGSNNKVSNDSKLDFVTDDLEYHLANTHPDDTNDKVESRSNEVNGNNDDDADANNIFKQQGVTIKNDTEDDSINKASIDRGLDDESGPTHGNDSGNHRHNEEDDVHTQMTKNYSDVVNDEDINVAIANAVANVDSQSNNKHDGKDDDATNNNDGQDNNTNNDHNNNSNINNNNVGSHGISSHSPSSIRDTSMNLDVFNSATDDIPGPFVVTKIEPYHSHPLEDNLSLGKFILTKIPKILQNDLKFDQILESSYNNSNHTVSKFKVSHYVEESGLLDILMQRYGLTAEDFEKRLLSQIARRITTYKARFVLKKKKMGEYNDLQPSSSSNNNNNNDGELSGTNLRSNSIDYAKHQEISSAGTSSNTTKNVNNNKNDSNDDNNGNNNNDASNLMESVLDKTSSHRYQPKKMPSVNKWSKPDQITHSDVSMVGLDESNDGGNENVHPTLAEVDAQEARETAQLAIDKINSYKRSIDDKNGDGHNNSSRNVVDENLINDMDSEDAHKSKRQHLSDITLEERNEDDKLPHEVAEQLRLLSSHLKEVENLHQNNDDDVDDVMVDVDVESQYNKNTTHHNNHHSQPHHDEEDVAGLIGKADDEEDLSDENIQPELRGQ
Assay: PBM E-score (8-mer binding enrichment) (E-score (-0.5 to 0.5)); higher = stronger / more preferred TF binding
Details: protein concentration: 200 nM; construct: GST-full length
How it was run: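 Universal all-10-mer Agilent arrays, fresh or stripped once, were converted to double-stranded form by primer extension. GST-tagged yeast transcription factors from PURExpress in vitro transcription/translation, full-length or DNA-binding domain only, were applied at about 100-200 nM and detected with fluorescent anti-GST. After masliner normalisation, the Universal PBM Analysis Suite scored each ungapped eight-base word together with its reverse complement by E-score.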

Sequence | PBM E-score
AAGTGACA | 0.394
GATACGGC | 0.199
GATACGAC | 0.148
CAATGACA | 0.214
TATGATAA | 0.258
CTGATATA | 0.107
GCATATCC | 0.179
AGAATGAG | -0.157
GAGGAACA | -0.095
AGTGATTC | 0.207
ATGATACC | 0.291
GCGCTGTA | -0.132
GAACGATA | 0.301
CCCGTACA | 0.263
CGTATCAA | 0.343
GGCAAAAC | -0.0611
ACGTATAG | 0.186
TTCATAAA | 0.0402
CGAAGGCA | -0.148
GGATGAGA | -0.0398
ATATGTCA | 0.289
AGTACCGG | -0.202
CTATGCAC | 0.178
GCTGGAGA | -0.0857

Sequence | PBM E-score
CATCATGC | 0.128
ATATACGA | 0.324
GTGATATA | 0.395
AAACCGGT | -0.0782
ACCACACA | -0.0452
AATCACGC | 0.127
GCAAGCGC | -0.201
ATGTCAGG | -0.133
ACGTAGAC | 0.0202
TGCGTACA | 0.0613
AAAATCAC | 0.352
CGTGACAG | 0.319
AATAACGA | 0.325
ACGACGAG | 0.156
ATGAGAAG | 0.117
CCGACGAA | 0.205
CTCATTTC | 0.0189
ACCGTCAA | 0.143
ACCCTTCA | -0.0788
ATCACGGG | 0.163
ACACGTCA | 0.151
ATCTACGC | 0.0634
AGACATCG | 0.111
CCTACGTA | -0.0223

Sequence | PBM E-score
AAGATCAT | 0.289
CTTATCCC | -0.0767
GAACGCGA | -0.146
AAACACCC | -0.0385
AATTGACT | -0.00646
GGACGACA | 0.299
ATATACGG | 0.339
AGTGACAT | 0.43
CATAAACG | 0.22
GATAAATA | 0.257
CCGACAGA | -0.00185
CGTATAAG | 0.349
AAGACAAA | 0.127
AGGTTGAA | 0.0563
GACGAAAA | 0.337
AGCGATAC | 0.202
CAGTCGAG | -0.177
TATTACGA | 0.311
TACAGCTA | -0.41
GTTTCGTA | 0.26
TAAGATGA | 0.182
GATATAAA | 0.22
GTTTATTA | 0.0803
ATATCAAA | 0.0352

Sequence | PBM E-score
ACGACATC | 0.303
CGAGCAAA | 0.179
AAGTGGCT | -0.149
GCTTTTTA | 0.0686
CCGTATCA | 0.28
AGGGCGCC | -0.0691
CATGATCC | 0.00859
CAGCTTAA | -0.00327
CATACGAA | 0.267
CGTACATC | 0.134
AGGTTTCG | -0.199
AACGAAAA | 0.103
CTCTGTGA | -0.118
AGACGGCC | -0.0278
GACGGGAA | 0.098
AATGATCC | 0.0166
CGTGCAAC | 0.247
TACAGGGA | -0.19
TCGCACGA | 0.317
CGTCACGA | 0.336
CCGTGCAC | 0.31
ACGTATAT | 0.193
